Test results published in PubChem BioAssay (NCI).
About 79,000 compounds went through this panel and 15% of them were active in at least one assay; those are over-represented in the sample as a whole. The source made the active and inactive calls. No stated cut-off is given here; in the data, active means growth inhibition above about 70%; inactive means the rest. Where a SMILES comes first, the peptide text is derived from it. Bridges are numbered along the chain shown (N, C = ends). [ ]: non-standard residue; d: D form. The star is where a group is joined. ξ: configuration not given here. ξNMePhe(4-NMe2) = CNC(Cc1ccc(N(C)C)cc1)C(=O)O; Picolinoyl(3-OH) = O=C(c1ncccc1O)*; ξPip(4-oxo) = O=C1CCNC(C(=O)O)C1; Phg = N[CH](C(=O)O)c1ccccc1; Abu = CC[CH](N)C(=O)O

Key:
[1] = NCI Yeast Anticancer Drug Screen. Data for the rad50 strain (AID 155);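 further: 0% = growth of vehicle-only cultures of the same strain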; settings: S. cerevisiae rad50 strain growth inhibition; at 50.0 µM; active compounds read high
Procedure, shortened: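 Yeast carrying a defined DNA repair defect were exposed to test compounds, and growth was compared with vehicle-treated controls to give percent inhibition.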

[2] = NCI Yeast Anticancer Drug Screen. Data for the mec2-1 strain (AID 157); settings: S. cerevisiae mec2-1 strain, at 50.0 µM, active compounds read high
Procedure, shortened: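 Test agents were screened against the mec2-1 yeast strain, with defined DNA repair or cell cycle alteration. Growth was scored as inhibition against vehicle-only controls.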

[3] = NCI Yeast Anticancer Drug Screen. Data for the sgs1 mgt1 strain (AID 161);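 further: 0% = growth of cultures given vehicle only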; settings: S. cerevisiae sgs1 mgt1 strain, at 50.0 µM, active compounds read high
Procedure, shortened: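 Inhibition of yeast growth, normalised to vehicle-treated controls, is reported for a strain bearing genetic alterations in DNA damage repair.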

[4] = NCI Yeast Anticancer Drug Screen. Data for the cln2 rad14 strain (AID 165);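 further: 0% = growth equal to vehicle treated cultures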; settings: S. cerevisiae cln2 rad14 strain, at 50.0 µM, active compounds read high
Procedure, shortened: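 Growth of compound-exposed yeast (cln2 rad14 genotype) measured and expressed as inhibition relative to vehicle.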

[5] = NCI Yeast Anticancer Drug Screen. Data for the mlh1 rad18 strain (AID 175); settings: S. cerevisiae mlh1 rad18 strain growth inhibition; at 50.0 µM; active compounds read high
Procedure, shortened: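 In this whole-cell yeast screen, a strain with altered DNA damage repair is challenged with compound, and its growth is measured against matched vehicle-treated controls.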

[6] = NCI Yeast Anticancer Drug Screen. Data for the bub3 strain (AID 167); settings: S. cerevisiae bub3 mutant strain, at 50.0 µM, active compounds read high
Procedure, shortened: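 Compounds were applied to a genetically altered yeast strain carrying a cell-cycle control defect. Growth inhibition was scored against vehicle-treated controls.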

Measured: growth inhibition

CCOC(=O)C(CCC(C)C)C(=O)OCC
inactive: [1] -7.55% | [2] 7.85% | [3] -9.65% | [4] -53.4% | [5] 2.6%

C[N+](C)=c1ccc2nc3c(cc(Nc4ccccc4)c4ccccc43)oc-2c1
inactive: [1] 20.1% | [2] 49.6% | [3] 30.1% | [4] 29.6% | [5] 39.2%

CS(=O)CC1=NC(=N)N=C1CS(C)=O (configuration not stated)
inactive: [1] -9.75% | [2] -11.2% | [3] 12.1% | [4] -22.1% | [5] 5.75%

CC(C)CCOC(=O)c1ccccc1
inactive: [1] -7.2% | [2] -22.5% | [3] -34.1% | [4] -68.9% | [5] -22.9%

O=C(CCNNC(=O)c1ccncc1)NCc1ccccc1
inactive: [1] 8.25% | [2] 11.6% | [3] 11.9% | [4] -46% | [5] 7.3%

CN(C)c1ccc(C(c2ccc(O)cc2)c2ccc(N(C)C)cc2)cc1
inactive: [1] -10.4% | [2] -37.1% | [3] -17.9% | [4] -38.6% | [5] -6.5%

C=C[Si](OC(C)=O)(OC(C)=O)OC(C)=O
inactive: [1] 27.2% | [2] -13.2% | [3] 0.85% | [4] 14.7% | [5] 1.65%

Nc1ccc(CC(=O)O)c(N)c1
inactive: [1] 0.55% | [2] -7.8% | [3] -4.6% | [4] -6.25% | [5] -0.4%

O=C(Cc1ccccc1)Cc1ccccc1
inactive: [1] -1.55% | [2] -5% | [3] -0.45% | [4] -3.3% | [5] 13.6%

CCN1C(=O)/C(=C/C=C/N(C)c2ccccc2)SC1=S
inactive: [1] 0.9% | [2] -13.3% | [3] 3.25% | [4] 9.05% | [5] 7.85%

CC(=O)c1c[nH]c2ccccc12
inactive: [1] -6.8% | [2] -9.85% | [3] -19.6% | [4] -53.2% | [5] 9.15%

O=C(OCC(O)C1OC(c2ccccc2)OC(COC(=O)c2ccccc2)C1O)c1ccccc1 (configuration not stated)
inactive: [1] 5.85% | [2] 4.85% | [3] 13.6% | [4] 16.6% | [6] 1% | [5] 11.9%

O=C(Cc1ccc(OCc2ccccc2)cc1)NCc1ccc2c(c1)OCO2
inactive: [1] 3.2% | [2] -5.5% | [3] -1.2% | [4] -10.8% | [6] 17.5% | [5] -9.5%

Cc1cc(N2CCC(N3CCCC3)CC2)nc(/N=C(\N)Nc2ccc(Cl)c(Cl)c2)n1
inactive: [1] 18.1% | [2] -2.25% | [3] -6.05% | [4] -3.7% | [5] 34%

CCCOC(=O)C(O)c1ccccc1 (configuration not stated)
inactive: [1] 16.2% | [2] -6.25% | [3] -5.5% | [4] -24.1% | [6] -13.2% | [5] 14.8%

O=[N+]([O-])c1ccc(Sc2ccncn2)c([N+](=O)[O-])c1
inactive: [1] 24.7% | [2] 16.6% | [3] 8.9% | [4] -5.55% | [5] 30.8%

CCCCCCCCCCCCCC(=O)Oc1ccc[nH]c1=O
inactive: [1] -12.2% | [2] -19.6% | [3] -15.9% | [4] 11% | [5] 0.7%

Cc1cc(C(O)(c2ccc(Nc3ccccc3)cc2)c2ccc(Nc3ccc(S(=O)(=O)O)cc3)cc2)ccc1N (configuration not stated)
inactive: [1] -44.5% | [2] -46% | [3] -9.6% | [4] -16.1% | [6] -36.6% | [5] -34.6%

O=S(=O)(O)c1ccc(Cl)c(Cl)c1
inactive: [1] -0.35% | [2] -15% | [3] -3.4% | [4] 15.4% | [5] -2.25%

CC1(C)S(=O)(=O)OCCOS1(=O)=O
inactive: [1] -25.4% | [2] 16.6% | [3] 6.75% | [4] -20.5% | [5] 0.15%

CC1(C(N)=O)CCC(C(=O)O)C1(C)C (configuration not stated)
inactive: [1] 10.3% | [2] -3.45% | [3] 14.4% | [4] -29.9% | [5] 8.15%

O=c1[nH][nH]c(=O)c2cc([N+](=O)[O-])ccc12
inactive: [1] 32.9% | [2] 11.6% | [3] 1.7% | [4] -67.7% | [5] 18.1%

COc1cc(C2NC(=O)C(C#N)=C(Nc3cccc(C)c3)S2)ccc1O (configuration not stated)
inactive: [1] -2.7% | [2] -18.8% | [3] 13.4% | [4] 1% | [5] -16.9%

C/C(=N\O)C1(O)CCCCC1
inactive: [1] 28.9% | [2] 3.55% | [3] 8% | [4] 13.7% | [5] 15.8%

O=C(O)C(Cc1ccccc1)C(=O)O
inactive: [1] 5.8% | [2] -7.15% | [3] -27.7% | [4] -33% | [5] -7.2%

COc1cccc(Sc2ccc([N+](=O)[O-])c3no[n+]([O-])c23)c1
active: [1] 81.5% | [2] 91.7% | [3] 90.2% | [4] 83.3% | [5] 83.5%

CCOc1ccc(/C=N/N=C(N)N)cc1OCC
inactive: [1] -31.4% | [2] -18% | [3] -17.6% | [4] -53.4% | [5] -11.9%

O=[N+]([O-])c1ccc(N=Nc2ccc(O)c3ccccc23)cc1
inactive: [1] 13.3% | [2] 1.45% | [3] 21.9% | [4] 16.6% | [5] -9.35%

Cc1cc(N)c(S(=O)(=O)O)c(N)c1
inactive: [1] -31.9% | [3] -4% | [4] -15.1% | [6] 11.8% | [5] -57.8%

Nc1ccc(N=Nc2ccc(S(=O)(=O)O)cc2)c2ccccc12
inactive: [1] -0.3% | [3] -22.4% | [4] -25.9% | [6] 1.75% | [5] 9.05%

C=C1CC/C=C(\C)C(=O)C[C@@H]2[C@@H]1CC2(C)C
inactive: [1] 5.85% | [3] 20.2% | [4] 18.6% | [6] 15.3% | [5] -43.1%

NC(C(=O)O)c1ccc([N+](=O)[O-])cc1 (configuration not stated)
inactive: [1] -0.45% | [3] 8.8% | [4] 7.25% | [5] -14.7%

O=C(NC1CCCCC1)OCc1c(COC(=O)NC2CCCCC2)c(-c2ccc(Cl)c(Cl)c2)n2c1CCC2
inactive: [1] 16% | [3] 27.4% | [4] 43.3% | [6] -5.3% | [5] 6.9%

CCC(=O)Oc1ccc(OC)cc1
inactive: [1] 23.1% | [3] 2.9% | [4] 29.4% | [6] 3.9% | [5] 23.6%

c1ccc2c(c1)Sc1ccccc1S2
inactive: [1] -6.95% | [3] 22.1% | [4] -19.6% | [6] -3.6% | [5] -18.6%

CC(=O)c1ccc(C(C)(C)C)cc1
inactive: [1] -2.35% | [3] -12.9% | [4] 12.1% | [6] 2.5%

CCOC(=O)CNN
inactive: [1] -7.2% | [3] -12.2% | [4] 9.75% | [6] -14.8% | [5] -30.1%

CCOC(=O)Nc1nn[nH]n1
inactive: [1] 7.75% | [3] 32% | [4] 4.15% | [6] -4.95% | [5] 3.65%

c1c(-c2cc(C3CC3)[nH]n2)n[nH]c1C1CC1
inactive: [1] -62% | [3] -17.6% | [4] -16.4% | [6] 1.8% | [5] 2.35%

Nc1nc(N)c(N=Nc2ccc(C(=O)O)cc2)c(N)n1
inactive: [1] -3.65% | [3] 3% | [4] 19.6% | [6] 19% | [5] 22.4%

CC(=O)c1ccc2c(ccc3ccccc32)c1
inactive: [1] -13.1% | [3] -12.6% | [4] -14.6% | [6] -5.4% | [5] 3.9%

COc1ccc(OC)c(/C=C2\CCc3ccccc3C2=O)c1
inactive: [1] 17.4% | [2] -30.1% | [3] 27.5% | [4] 7.4% | [5] -23.6%

NCCC(=O)c1ccc(Cl)cc1
inactive: [1] 45.4% | [3] 6.8% | [4] 4.45% | [6] -9.6% | [5] 19.8%

CC(=O)NC(N)=S
inactive: [1] 2.3% | [3] -23.1% | [4] -3.05% | [6] -3.25% | [5] -7%

CCC1NC(=O)C(NC(=O)c2ncccc2O)C(C)OC(=O)C(c2ccccc2)NC(=O)C2CC(=O)CCN2C(=O)C(Cc2ccc(N(C)C)cc2)N(C)C(=O)C2CCCN2C1=O (configuration not stated) (tested in a mixture with another compound) ({Picolinoyl(3-OH)}-T[Abu]P[ξNMePhe(4-NMe2)][ξPip(4-oxo)][Phg]; ester 1-C; configuration not given here)
inactive: [1] 19.4% | [3] 3.3% | [4] 20.7% | [6] 9.45% | [5] -14.7%

COC(=O)Nc1cccc(Cl)c1OC
inactive: [1] 8.6% | [3] 0.45% | [4] 2.05% | [6] 3.55% | [5] -6.55%

COCCCC/C(=N\OCCN)c1ccc(C(F)(F)F)cc1
inactive: [1] 26.5% | [3] 12.6% | [4] -3.9% | [6] -0.35% | [5] 25.3%

COc1ccc(C(=O)C(Br)C(Br)C(=O)O)cc1 (configuration not stated)
inactive: [1] 24.6% | [3] 6.35% | [4] -64.7% | [6] 5.45% | [5] 38.9%

CNc1nc(NC)c2cn[nH]c2n1
inactive: [1] 17.7% | [3] 20.2% | [4] -9.25% | [6] -3.9% | [5] 16.1%
